Test results from PubChem BioAssay (NCI).
This is part of a sample that, as a whole, favours compounds with a hit. Of some 83,000 tested, about 20% had one in any assay.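 The endpoint reported here, percent growth, reads 100 for growth as untreated, 0 for no net growth and -100 for all cells dead.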 Values without a mark were called inactive. The source made the active and inactive calls. How the source made its calls: active means growth percent below 10; inactive means the rest.

Experiments:
Experiment in all cases: NCI-60 one-dose screen, 48 h (100 = growth as untreated, 0 = no growth, -100 = all killed)
Settings in all cases: 10 µM
DU-145 prostate = tested on: DU-145 prostate
K-562 leukemia = tested on: K-562 leukemia
MALME-3M melanoma = tested on: MALME-3M melanoma
MDA-MB-231 breast = tested on: MDA-MB-231 breast
RXF 393 renal = tested on: RXF 393 renal
SF-268 CNS = tested on: SF-268 CNS
SF-295 CNS = tested on: SF-295 CNS
SF-539 CNS = tested on: SF-539 CNS
UACC-257 melanoma = tested on: UACC-257 melanoma
M14 melanoma = tested on: M14 melanoma
HCT-15 colon = tested on: HCT-15 colon
HT29 colon = tested on: HT29 colon
SNB-75 CNS = tested on: SNB-75 CNS
SNB-19 CNS = tested on: SNB-19 CNS
U251 CNS = tested on: U251 CNS
PC-3 prostate = tested on: PC-3 prostate
SK-MEL-5 melanoma = tested on: SK-MEL-5 melanoma
UACC-62 melanoma = tested on: UACC-62 melanoma
LOX IMVI melanoma = tested on: LOX IMVI melanoma
SK-MEL-28 melanoma = tested on: SK-MEL-28 melanoma

Row | SMILES | growth (DU-145 prostate) | growth (K-562 leukemia) | growth (MALME-3M melanoma) | growth (MDA-MB-231 breast) | growth (RXF 393 renal) | growth (SF-268 CNS) | growth (SF-295 CNS) | growth (SF-539 CNS) | growth (UACC-257 melanoma) | growth (M14 melanoma) | growth (HCT-15 colon) | growth (HT29 colon) | growth (SNB-75 CNS) | growth (SNB-19 CNS) | growth (U251 CNS) | growth (PC-3 prostate) | growth (SK-MEL-5 melanoma) | growth (UACC-62 melanoma) | growth (LOX IMVI melanoma) | growth (SK-MEL-28 melanoma)
1 | CC(=O)OC1C=CC(OC(C)=O)O1 (stereo unspecified) | 101% | 91.1% | 89.7% | 97.7% | 112% | 97.4% | 93.5% | 112% | 94% | 89.5% | 95.4% | 91.5% | 95.3% | 104% | 88.6% | 92.7% | 104% | 84.4% | 80.4% | 110%
2 | COc1cc2cc(Oc3ccc(NC(=O)c4cccc(C(F)(F)F)c4)cc3)c(C)nc2cc1OC | 52.9% | 23.8% | 47.5% | 33.3% | 54% | 62.9% | 8.94% (active) | 60% | 44.9% | 16.1% | 38.3% | 31.3% | 68.4% | 58.8% | 19.5% | 9.54% (active) | 2.78% (active) | 29.3% | 45.8% | 71.4%
3 | CCCc1cn(CC(=O)Nc2nc3ccccc3s2)nn1 | 117% | 106% | 101% | 98.9% | 114% | 98.8% | 104% | 99.5% | 106% | 102% | 108% | 104% | 101% | 102% | 97.8% | 96.3% | 99.5% | – | 96.6% | 103%
4 | COc1ccc(-c2cc(-c3ccc(OC)c(OC)c3)nc(SCCCC(=O)NO)n2)cc1 | -2.45% (active) | 7.32% (active) | -6.87% (active) | -10% (active) | -46.6% (active) | 2.03% (active) | -36.8% (active) | 1.28% (active) | 9.39% (active) | -41.5% (active) | 2.78% (active) | 4.72% (active) | -19% (active) | 11.2% | -9.1% (active) | 1.17% (active) | -65.2% (active) | – | -79% (active) | 19.2%
5 | O=C(CCc1nnc2sc(-c3cc(O)c(O)c(O)c3)nn12)c1nc2ccccc2[nH]1 | 112% | 8.3% (active) | 103% | 102% | 115% | 113% | 82.8% | 80% | 110% | 105% | 88.8% | 93.5% | 93.6% | 113% | 94.4% | 86.3% | 84.1% | – | 98.3% | 110%
6 | CC1CCCC(C(=O)O)C1C(=O)O (stereo unspecified) | 114% | 87.6% | 87.8% | 92.8% | 94.5% | 105% | 94.8% | 97.8% | 80.8% | 94.7% | 102% | 98.8% | 100% | 101% | 86% | 76% | 102% | – | 98% | 111%
7 | COc1cc(-c2nn(-c3cccc(NC(=O)CCN4CCN(Cc5ccccc5)CC4)c3)cc2-c2ccncc2)ccc1Cl | 7.55% (active) | -43.1% (active) | -60.7% (active) | -14.7% (active) | -50.6% (active) | 19.1% | -46.5% (active) | -74.3% (active) | -58.2% (active) | -61.3% (active) | 11.8% | -20.2% (active) | -10.3% (active) | 39.9% | 6.53% (active) | 7.06% (active) | -95.3% (active) | 10.7% | -88.6% (active) | -85.4% (active)
8 | COc1cc(NC(=O)Nc2cnc(Nc3ccc(N4CCOCC4)cc3)nc2Oc2cccc(OC)c2)cc(OC)c1 | 36.9% | 55.4% | 8.57% (active) | 16.9% | -32.5% (active) | 50% | 34.6% | -68.4% (active) | 48% | 45.2% | 81.9% | 37.2% | 9.13% (active) | 66.6% | 22% | 47.5% | -19.9% (active) | – | 33.3% | 32.2%
9 | CC(=O)C1CCC2C3CC=C4CC(SC(=N)N)CCC4(C)C3CCC12C (stereo unspecified) | 75.5% | -5.34% (active) | -6.9% (active) | 46.6% | 25.6% | 72% | 51.1% | 65.5% | 13.6% | 18.3% | 16.3% | 11% | 55.4% | 64.2% | 30.5% | 33% | 15.6% | 64.4% | -56% (active) | 61.5%
10 | O=C(Nc1cccc2c1CCCC2)c1cc2ccccc2cc1O | 51.2% | 16.9% | 26.8% | 34.8% | 39.5% | 38.2% | 79.9% | 34.2% | 22.3% | 21.5% | 30.8% | 90.5% | 63.8% | 30.1% | 33.8% | 12.8% | -37.8% (active) | 23% | 27.2% | 34.2%
11 | COc1cc2cc(Oc3ccc(NC(=O)Nc4ccc(Cl)c(C(F)(F)F)c4)cc3)c(C)nc2cc1OC | 12.7% | -9.54% (active) | -23% (active) | -50.6% (active) | -33.4% (active) | -10.2% (active) | -70.9% (active) | -36.2% (active) | -12.5% (active) | -73.6% (active) | 1.27% (active) | -24.9% (active) | 12.5% | 23.7% | -80.4% (active) | -0.614% (active) | -73.4% (active) | -51.5% (active) | -81.3% (active) | -35.9% (active)
12 | CN(C)CCCOc1ccc(NC2=C(Cl)C(=O)C(Nc3ccc(OCCCN(C)C)cc3)=C(Cl)C2=O)cc1 | -95.8% (active) | -11.7% (active) | -71.7% (active) | -80.2% (active) | -97.9% (active) | -51.2% (active) | -22.8% (active) | -87.9% (active) | -88.2% (active) | -71.8% (active) | -82% (active) | -54.1% (active) | -77.9% (active) | -48.6% (active) | -91.2% (active) | -7.37% (active) | -96.6% (active) | – | -80.5% (active) | 39.4%
13 | COc1ccc(-c2cc(-c3ccc(Cl)cc3)nc(SCCCC(=O)NO)n2)cc1 | 9.82% (active) | 7.35% (active) | -11.8% (active) | 1.61% (active) | -21% (active) | 2.08% (active) | -19.1% (active) | 4.55% (active) | 3.4% (active) | -31.1% (active) | 14.5% | 13.3% | -6% (active) | 13.5% | 5.21% (active) | 0.504% (active) | -52.5% (active) | -57.2% (active) | -24.9% (active) | 31.9%
14 | Nc1cc(Br)c(-c2nn3c(CCC(=O)c4nc5ccccc5[nH]4)nnc3s2)c(Br)c1 | 102% | 7.05% (active) | 95.8% | 99% | 109% | 99.7% | 108% | 83.4% | 116% | 97.5% | 124% | 78.7% | 92.6% | 104% | 97.5% | 87.1% | 91.6% | – | 93.4% | 111%
15 | COc1ccc(/C=C2\CCCC3=C2NC(N)=NC3c2ccc(OC)cc2)cc1 (stereo unspecified) | 109% | 107% | 99.6% | 96.9% | 99.3% | 109% | 104% | 107% | 91.2% | 106% | 92.9% | 93.2% | 87.4% | 92.1% | 90.6% | 86.7% | 56.2% | – | 73.6% | 98.5%
16 | CCN(CC)CCCC(Nc1c2ccc(Cl)cc2nc2ccc(OC)cc12)c1ccc(F)cc1 (stereo unspecified) | 32.6% | -42.8% (active) | -75.4% (active) | -15.2% (active) | -71.1% (active) | 67.8% | 91.5% | -82.3% (active) | -55.3% (active) | -79.2% (active) | 1.06% (active) | 5.7% (active) | 93.3% | 45.7% | -29% (active) | 73% | -95.7% (active) | – | -73.2% (active) | -83.5% (active)
